Assay results from PubChem BioAssay.
Active and inactive are the calls of the source.

Key:
Albumin (Bos taurus) = Albumin (Bos taurus) (UniProt P02769); test: bovine serum albumin binders on microarray, profiling panel, artefact control for SMM control protein annotation, biochemical, small-molecule microarray, Alexa647 label, 635/667 nm fluorescence (AID 1118); settings: BSA-A647 binding, fluorescence 635 nm, higher = more signal;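 note: score merges 667 nm emission intensity and signal-to-noise per printed compound spot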
[1] = small-molecule microarray binders of probe aXIP, primary screen, biochemical, NeuroSMM set, 635/667 nm fluorescence (AID 1119); settings: higher = more signal, called active from +8 up or from −8 down;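 note: probe is the protein aXip251-270 applied at 1 µg/mL to compound-printed slides; binding of probe to printed compounds measured as 667 nm fluorescence plus signal to noise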
[2] = small-molecule binders of probe aNOTCH3, primary screen, biochemical, small-molecule microarray, 635/667 nm fluorescence (AID 1120); settings: higher = more signal;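 note: probe is a biotin-tagged antibody raised against NOTCH3 rather than NOTCH3 protein; score merges spot fluorescence near 667 nm with spot signal to noise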
[3] = small-molecule binders of probe aNOTCH2, primary screen, biochemical, small-molecule microarray, 635/667 nm fluorescence (AID 1121); settings: higher = more signal;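 note: score merges feature fluorescence read at 667 nm with its signal to noise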
[4] = molecular target: Carbonic anhydrase 2 (Homo sapiens) (UniProt P00918); test: CAII small-molecule binders, profiling panel, biochemical, small-molecule microarray, Alexa647-labelled CAII (AID 1122); settings: CAII-A647 binding fluorescence, higher = more signal
[5] = COS7 lysate on small-molecule microarray, probe aHis, 635 nm (AID 1123); settings: COS7 cell lysate, fluorescence, higher = more signal;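 note: z-score combines 667nm fluorescence intensity with signal-to-noise per printed compound spot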
[6] = compound binding in COS7 lysate, probe aLAP1, primary screen, cell lysate, small-molecule microarray (AID 1124); settings: probe aLAP1, fluorescence, higher = more signal;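 note: lysate comes from COS7 cells expressing LAP1 and is applied at 0.3 µg/mL; score merges spot fluorescence near 667 nm with signal-to-noise over triplicate slides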
Sam68 (KHDRBS1) = test: Sam68 small-molecule binders, primary screen, biochemical, small-molecule microarray, 635 nm fluorescence (AID 1125); settings: small-molecule microarray binding, higher = more signal;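 note: score merges 667 nm channel intensity with signal to noise over triplicate slides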
[7] = test system: Chordin-like protein 2 (CHRDL2); test: CHRDL2 small-molecule binders, primary screen, biochemical, small-molecule microarray, 635 nm fluorescence (AID 1126); settings: small-molecule microarray binding, fluorescence 635 nm; higher = more signal;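 note: printed compound slides probed with Chrdl2 protein at 4 µg/mL for 1 h at 4 C; score merges 667 nm emission intensity with signal to noise over three replicate slides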
[8] = molecular target: Concanavalin-A (Canavalia ensiformis) (UniProt P02866); test: ConA small-molecule binders, primary screen, artefact control for SMM control protein annotation, biochemical, small-molecule microarray, Alexa647 label, 635 nm (AID 1127); settings: ConA-A647 binding fluorescence, higher = more signal;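 note: z combines 667 nm emission intensity with signal-to-noise across three replicate slides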
Sequence of Concanavalin-A (Canavalia ensiformis) (P02866 whole entry, looked up): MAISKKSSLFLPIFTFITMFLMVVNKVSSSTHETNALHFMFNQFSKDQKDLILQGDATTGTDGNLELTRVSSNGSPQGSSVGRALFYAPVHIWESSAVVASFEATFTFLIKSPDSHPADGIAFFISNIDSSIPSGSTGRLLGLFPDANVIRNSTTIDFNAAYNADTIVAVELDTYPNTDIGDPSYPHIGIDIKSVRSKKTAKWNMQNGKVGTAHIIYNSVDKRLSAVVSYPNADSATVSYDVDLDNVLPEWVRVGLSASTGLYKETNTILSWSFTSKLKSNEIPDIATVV

Sequence of Albumin (Bos taurus) (P02769 whole entry, looked up): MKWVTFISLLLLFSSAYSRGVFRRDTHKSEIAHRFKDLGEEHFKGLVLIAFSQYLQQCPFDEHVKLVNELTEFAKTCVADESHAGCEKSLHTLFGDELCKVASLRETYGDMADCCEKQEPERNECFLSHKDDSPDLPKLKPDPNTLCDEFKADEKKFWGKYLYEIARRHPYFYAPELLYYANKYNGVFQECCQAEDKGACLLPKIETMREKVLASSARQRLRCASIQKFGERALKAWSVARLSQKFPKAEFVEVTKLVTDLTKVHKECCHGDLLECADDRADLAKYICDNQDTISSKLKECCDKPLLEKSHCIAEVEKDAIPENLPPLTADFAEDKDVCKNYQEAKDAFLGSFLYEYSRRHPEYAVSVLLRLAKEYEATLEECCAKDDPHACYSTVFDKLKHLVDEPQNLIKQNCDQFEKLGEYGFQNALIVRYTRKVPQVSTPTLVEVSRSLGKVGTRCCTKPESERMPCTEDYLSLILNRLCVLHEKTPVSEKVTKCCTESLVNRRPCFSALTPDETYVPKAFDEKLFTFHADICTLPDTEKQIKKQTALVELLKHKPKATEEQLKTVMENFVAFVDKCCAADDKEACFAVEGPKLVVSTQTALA

Row | Compound | composite z-score (Albumin (Bos taurus)) | composite Z-score [1] | composite z-score [2] | composite z-score [3] | composite z-score [4] | composite z-score [5] | composite z-score [6] | composite z-score (Sam68 (KHDRBS1)) | composite z-score [7] | composite z-score [8]
1 | COCCOC(=O)N1C(=O)[C@@]2(c3cc(C#CC4=CCCCC4)ccc31)[C@H](c1ccccc1OCCO)N1[C@H](c3ccccc3)[C@H](c3ccccc3)OC(=O)[C@H]1[C@@H]2C(=O)NC[C@H](O)c1ccccc1 | -0.185 | 0.511 (inactive) | 0.463 | -0.118 | 0.409 | 1.53 | 0.661 | 1.3 | 0.715 | 1.14
2 | NC(=O)[C@@]1(Cc2ccccc2)COC(c2ccc(OCCCO)cc2)=N1 | 0.456 | 0.08 (inactive) | -0.0647 | 0.513 | 0.815 | 2.91 | -0.238 | -0.442 | -0.165 | -0.978
3 | C=CC[C@H](OC(=O)Nc1ccc(SC)cc1)c1ccc(O)c2ccccc12 | 0.923 | -0.285 (inactive) | 0.152 | -0.107 | 0.634 | 1.72 | 0.368 | 1.29 | 0.975 | 1.16
4 | COCCOC(=O)N1C(=O)[C@@]2(c3cc(C#CC4=CCCCC4)ccc31)[C@H](C(=O)Nc1nc3ccccc3s1)[C@H]1C(=O)O[C@H](c3ccccc3)[C@H](c3ccccc3)N1[C@@H]2c1ccc(O)cc1 | 0.817 | 2.58 (inactive) | -0.0279 | -0.166 | 0.661 | 1.68 | 0.61 | 1.31 | 0.408 | 1.18
5 | CC1CC/C=C\[C@H]2OC34C=CCN(c5ccc(Cl)cc5)C(=O)[C@H]3N(C(C)CO)C(=O)[C@]4(C)C2C(=O)O1 (stereo not given in full) | -1.07 | -0.408 (inactive) | -0.322 | -0.14 | 0.768 | -0.66 | 1.27 | -0.297 | -0.482 | -0.863
6 | CCOC(=O)C1=C[C@@H](C(C)C)N(S(=O)(=O)c2ccc(C)cc2)[C@H]1c1ccc(C(F)(F)F)cc1 | 0.665 | 0.559 (inactive) | 0.256 | -0.0438 | 0.173 | 2.52 | 0.327 | 1.31 | 0.106 | 1.05
7 | O=C1OCCC=C[C@H]2OC34C=CCN(c5ccc6ccccc6c5)C(=O)[C@H]3N(CCCO)C(=O)[C@@H]4C12 (stereo not given in full) | -1.39 | 0.168 (inactive) | -0.278 | -0.205 | -0.303 | -0.626 | -0.678 | -1.82 | -2.29 | -0.533
8 | COc1cc(NN2C(C(O)c3ccco3)C=CC3C(=O)N(C)C(=O)C32)cc(OC)c1OC (stereo not given) | 0.593 | 0.319 (inactive) | 0.313 | 0.267 | 0.738 | 0.815 | -0.0901 | 0.633 | 0.861 | 0.215
9 | CC1CC/C=C\[C@H]2OC34C=CCN(C(C)(C)C)C(=O)[C@H]3N(CCCCCO)C(=O)[C@@H]4C2C(=O)O1 (stereo not given in full) | -0.0891 | -0.838 (inactive) | -0.219 | -0.153 | 0.887 | -0.658 | -0.55 | -0.883 | -1.34 | -2.1
10 | CCOC(=O)C[C@H]1[C@H](OC(=O)c2cc3ccccc3oc2=O)[C@@H](NC(=O)CC(C)C)c2cc(OCCCO)ccc2N1C(=O)c1ccc2ccccc2n1 | 0.42 | -0.077 (inactive) | 0.191 | -0.237 | 0.43 | 1.04 | 0.102 | 1.26 | 0.324 | 0.625
11 | CN(C)C(=O)[C@@]1(Cc2ccccc2CN=[N+]=[N-])N=C(c2ccc(OCCCO)cc2)O[C@H]1c1ccccc1N=[N+]=[N-] | 0.973 | 0.91 (inactive) | 0.612 | -0.115 | 0.731 | 2.95 | 0.772 | 1.21 | -0.612 | 1.1
12 | Cc1ccc(N2C(=O)c3ccccc3[C@@H](C(=O)NCCCN(C)C)[C@@H]2c2ccc(CO)cc2)nc1 | -0.0424 | 0.403 (inactive) | -0.416 | -0.244 | -0.0786 | -0.515 | -0.225 | -0.292 | -0.283 | 0.375
13 | CCCCCCc1nc(Cc2cc(OC)c(OC)c(OC)c2)cc2c1[Si](C(C)C)(C(C)C)OC2 | -0.526 | 0.0886 (inactive) | -0.0395 | -0.153 | -0.0134 | 0.157 | -0.0343 | 0.239 | 0.472 | 0.524
14 | CN(C)C(=O)[C@]1(CCC(=O)OC(C)(C)C)N=C(c2ccc(OCCCO)cc2)O[C@@H]1c1ccccc1CN=[N+]=[N-] | 1.01 | -0.579 (inactive) | 0.0749 | -0.0037 | 0.673 | 3.17 | 1.15 | 1.34 | -1.24 | 1.12
15 | C=CCNC(=O)[C@H]1[C@@H]2C(=O)O[C@@H](c3ccccc3)[C@@H](c3ccccc3)N2[C@@H](c2ccccc2OCCO)[C@]12C(=O)N(C(=O)OCCOC)c1ccc(C#CC3(O)CCCCCC3)cc12 | 0.604 | 0.359 (inactive) | 0.0225 | 0.0018 | 0.309 | 1.79 | 1.05 | 1.29 | 0.174 | 0.815
16 | COC(=O)[C@@]1(Cc2ccc(OC)cc2)[C@H]2c3cc(C(=O)N(C)C)n(Cc4ccc(C)o4)c3C[C@H]2CN1C(=O)c1ccccc1 | 0.814 | 1.24 (inactive) | 0.517 | 0.204 | 0.806 | 2.99 | 0.463 | 0.933 | -0.905 | 0.842
17 | CN(C)C(=O)[C@@]1(Cc2ccccc2)N=C(c2ccc(OCCCO)cc2)O[C@H]1c1ccccc1 | 0.637 | 0.684 (inactive) | 0.738 | 0.314 | 0.617 | 2.69 | 0.973 | 0.983 | -0.682 | 0.931
